Screening results from PubChem BioAssay.
DT40 TDP1 no CPT = qHTS for Inhibitors of human tyrosyl-DNA phosphodiesterase 1 (TDP1): qHTS in cells in absence of CPT; Potency, µM (titrated, usually from 46.2 µM), without a hit: top-dose activity change, negative = growth inhibition, most hits filed as inhibitors; DT40 Tdp1-/- hTDP1 cells, no CPT, ATP luminescence, 48 h; 420,000 tested, 15% active; further: potency means the concentration at half of the fitted maximal effect; on the % scale 0 is the no-effect control and ±100 the full control effect; nearly all actives have a fitted effect of over 55% in size
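Compound effects on proliferation are scored in DT40 Tdp1-/-;hTDP1 cells in the absence of CPT. ATP levels (CellTiter-Glo luminescence) are recorded after a ≥48 hr, 37 °C incubation.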
IL-1B inflam inh = inhibitors of inflammasome signaling (IL-1 beta secretion); THP-1 LPS/ATP IL-1B secretion, AlphaLISA, 16 h; active compounds read low; AID 743279; activity change, % at 57.5 µM; 360,000 tested, 4.7% active; in the data active means activity change below about -50%; inconclusive means mostly about -30% to -49%; further: on the % scale 0 is the no-effect control and ±100 the full control effect
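THP-1 cells pretreated 1 hr with compounds (up to 57.5 uM final), then stimulated with LPS (250 ng/mL final) plus ATP (1.25 mM final); secreted IL-1B measured by AlphaLISA after 16 hr, decreased signal indicating inhibition.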
D3 ag = activates the human D3 dopamine receptor; P35462; D3R DiscoveRx beta-arrestin cells, luminescence, 90 min; max activation, %; 410,000 tested, 0.58% active; in the data active means max activation above about 30%; further: 0% is about no effect
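Cells at 1500/well, incubated overnight, then treated with pinned compounds (dopamine as control) for 90 min at 37 degrees C. DiscoveRx reagent added for 30 - 60 minutes at room temperature; luminescence read.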
DT40 TDP1 CPT = growth inhibition of DT40 Tdp1-/-;hTDP1 cells with camptothecin (screen for TDP1 inhibitors); AID 686979; 420,000 tested, 12% active; chicken DT40 Tdp1-/-;hTDP1 cells + 20 nM CPT, ATP luminescence, 48 h; Potency, µM (series often up to 46.2 µM), inactives show top-dose activity change, negative = growth inhibition, actives largely listed as inhibitors; further: potency means the concentration at half of the fitted maximal effect; on the % scale 0 is the no-effect control and ±100 the full control effect; nearly all actives have a fitted effect of over 55% in size
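Cell growth measured by CellTiter-Glo luminescence after a minimum 48 h, 37 C compound exposure with 20 nM CPT in Tdp1-knockout DT40 cells stably expressing hTDP1, seeded 400/well; qHTS titration format.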
D3 antag = D3 dopamine receptor (human) antagonism | max response, negative = inhibition, % | D3R cells, DiscoveRx beta-arrestin luminescence, antagonist mode; active compounds read low | P35462 | 360,000 tested, 2.5% active; in the data active means max response below about -50%; inconclusive means no clear call, values can overlap the other calls; further: on the % scale 0 is the no-effect control and ±100 the full control effect
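Cells expressing the human receptor were seeded at 1500 cells/well, incubated overnight at 37 degrees C in 5% CO2, then exposed to library compounds with dopamine controls for 90 minutes at 37 degrees C before luminescent detection.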
ClpP mod = qHTS Assay for Activators of ClpP; 340,000 tested, 1.9% active; AID 651965, 2013; ATP-dependent Clp protease proteolytic subunit (Bacillus subtilis (strain 168)), P80244; purified B. subtilis ClpP, FRET peptide cleavage, 20 min; Potency, µM (highest dose often 57.5 µM), for inactives: top-dose activity change, negative = active; active means well fitted falling curve with a large enough effect; inconclusive means small, poorly fitted or top-dose-only effect; inactive means no such curve, though single readings can be large or run the other way; further: potency means the concentration at half of the fitted maximal effect; the source files actives as falling curves though it sought activators and does not explain the sign; nearly all actives have a fitted effect of over 65% in size
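Buffer: 100 mM Tris/HCl pH8, 100 mM KCl, 0.05% low protease BSA, 2.5% glycerol, 0.01% Tween-20. ClpP 10 microg/mL final; 20 min RT; delta FRET normalized to ADEP and DMSO controls.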
Starred values were filed as active, the others as inactive; ? = inconclusive; nt = no result shown. A selection: hits, their analogues and other compounds. The true share with any hit is near 21%. Unless noted, the call rests on the fitted dose curve; in most records, active means well fitted inhibition curve with a large enough effect; inconclusive means small, poorly fitted or top-dose-only effect; inactive means flat fitted curve, though single readings scatter.

SMILES	DT40 TDP1 no CPT	IL-1B inflam inh	D3 ag	DT40 TDP1 CPT	D3 antag	ClpP mod
COc1ccc(C(C)=O)cc1CSc1nc(NCc2ccccc2)c2ccccc2n1	23µM*	nt	-18	?	nt	-2%
CCNC(=O)CON=C1c2ccccc2-c2ccccc21	?	-8	-12	?	-9	2%
CCOC(=O)c1sc(NC(=O)/C=C/c2cnn(C)c2C)c(C(=O)OC(C)C)c1C	?	-3	35*	?	9	?
CC(C)[C@@H]1CC[C@@H](C)CC1=O	-17%	nt	-16	-15%	nt	nt
O=C(Nc1ccc(Nc2ccncc2)cc1)c1ccc([N+](=O)[O-])cc1	15µM*	-98*	-1	21µM*	-2	2%
COc1ccc(NS(=O)(=O)c2cccc(C(=O)O)c2)cc1	-3%	-28	5	3%	11	1%
CCOc1ccc(Nc2cc(C(=O)NCc3ccccc3Cl)c3ccccc3n2)cc1	?	nt	-3	10µM*	nt	5%
COCCCNC(=O)C[C@H]1C[C@H](C(=O)N2CCCCC2)[C@@]2(C)c3[nH]c4cc(-c5ccco5)ccc4c3CCN2C1=O	?	-12	4	16µM*	-1	4%
Cc1cccc(NC(=O)CNC(=O)c2ccc(-n3cncn3)c([N+](=O)[O-])c2)c1C	-9%	-19	-4	11%	-6	nt
CCOC(=O)c1c(C)[nH]c(C(=O)N2CCc3cc(OC)c(OC)cc3C2)c1C	16µM*	-61*	17	10µM*	7	-5%
CCC1Cc2c(nc(N)c3c(N)nc(N4CCCCC4)c(C#N)c23)O1 (configuration not stated)	?	nt	7	0%	9	nt
COc1cccc(NC(=O)CCc2nc(-c3cc(OC)c(OC)c(OC)c3)no2)c1	16µM*	nt	-4	18µM*	nt	-2%
CCc1ccccc1NC(=S)N(CCN1CCOCC1)Cc1ccccc1F	?	-12	-5	?	-16	nt
CCOC(=O)N1CCN(C(=O)c2ccccc2N(Cc2ccccc2)S(=O)(=O)c2ccccc2)CC1	21µM*	8	1	21µM*	12	nt
COc1cc(-c2noc(CCC(=O)Nc3cc(C)ccc3C)n2)cc(OC)c1OC	12µM*	nt	-5	18µM*	nt	1%
Cc1nc(-c2ccccc2)nc2n[nH]c(N)c12	-4%	0	13	-2%	10	nt
CCOC(=O)N1CCN(c2cc(=O)n(Cc3ccc(F)cc3)c(=O)[nH]2)CC1	0%	7	5	-5%	-7	-4%
CC12CCC(=O)N1C(C(=O)N1CCN(c3cccc(Cl)c3)CC1)CS2 (configuration not stated)	-17%	23	23	-24%	11	0%
CC(C)(C)OC(=O)C[C@@H]1C/C=C\C[C@H](CC(=O)N(CCO)Cc2ccccc2)C(=O)N[C@@H](Cc2ccccc2)COC1=O	?	-14	-2	?	16	2%
Cc1cccc(C(=O)N2CCC(=O)N([C@H](COCc3ccc(Cl)cc3)Cc3ccccc3)CC2)c1	?	-12	-1	?	-1	-1%
CCCCn1cnc2c(oc3ccccc32)c1=O	-16%	-12	1	-3%	-1	-2%
COC[C@@H]1CCCN1[C@H]1CS(=O)(=O)N[C@@H]1COCc1ccccc1	1%	-11	-11	-13%	0	0%
Cc1ccc(OC(C)C(=O)N(Cc2cccs2)C2CCS(=O)(=O)C2)cc1C (configuration not stated)	-24%	7	-4	-19%	-5	nt
